Data from PubChem BioAssay (NCATS).
Results filed as inconclusive are left out. Calls of active or inactive are those of the source. Unless noted, the call rests on the fitted dose curve; in most records, active means well fitted curve in either direction with a large enough effect (not every such curve was filed as active); inconclusive means small, poorly fitted or top-dose-only effect, or another doubt; inactive means flat fitted curve, though single readings scatter.

Columns and labels:
[1] = biological target: Lysosomal acid glucosylceramidase (Homo sapiens) (UniProt P04062); experiment: Glucocerebrosidase-p2 (AID 348; in the data active means potency below about 10 µM; further: potency means the concentration at half of the fitted maximal effect); conditions: purified GBA, blue fluorogenic substrate, 40 min
How it was run: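 Compounds titrated from 0.6 nM upwards against 0.2 nM enzyme in pH 5.9 citric acid/KH2PO4, taurocholate, tween-20; blue fluorogenic substrate 80 uM, 40 min room temperature, stopped and read Ex 365/Em 440 for AC50.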

[2] = AP1 Signaling Pathway (AID 357); conditions: ME-180 AP-1-bla reporter, EGF-induced, beta-lactamase ratio, 5 h; at 7.69 µM (top of the series) unless noted; further: on the % scale 0 is the no-effect control and ±100 the full control effect
How it was run: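 In this screen, ME-180 cells in Opti-MEM with 0.5% dialyzed FBS received EC50 EGF and compound titrations for 5 h. AP-1 reporter beta-lactamase was detected via CCF4 ratio, giving AC50 for positive and negative modulators.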

[3] = NFAT Signaling Pathway (AID 444); conditions: Jurkat NFAT-bla M1, carbachol, beta-lactamase ratio, 5 h; at 7.69 µM (top of the series) unless noted;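 further: carbachol stimulus at about its EC50 of 1 µM final; on the % scale 0 is the no-effect control and ±100 the full control effect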
How it was run: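 Jurkat cells with NFAT-driven β-lactamase reporter and co-expressed M1 receptor, stimulated with carbachol (final 1 uM, ~EC50), compound titration, 5 h at 37 °C. CCF4 loaded 1 h at RT; 460/530 nm ratio gave %activity and AC50.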

[4] = Stat Signaling Pathway (AID 446); conditions: ME-180 SIE beta-lactamase reporter, IL-6 stimulated, 5 h; at 7.69 µM (top of the series) unless noted;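 further: ME-180 cervical cancer cells given 40 pM IL-6 alongside compound; SIE-controlled beta-lactamase reporter measured as 460/530 nm FRET emission ratio; on the % scale 0 is the no-effect control and ±100 the full control effect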
How it was run: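 ME-180 cells carrying a SIE-driven beta-lactamase reporter are stimulated with 40 pM IL-6 for 5 h at 37C in the presence of compound. The 460/530 nm FRET substrate ratio is read after 2.5 h at RT. Data are normalised to 300 pM IL-6 and to 125 nM JAK inhibitor controls.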

[5] = biological target: Glucocorticoid receptor (Homo sapiens) (UniProt P04150); experiment: GR-EFC Redistribution (AID 451; calls by dose curve; further: potency means the concentration at half of the fitted maximal effect); conditions: CHO-K1 GR-EFC translocation, beta-gal luminescence, 2 h
How it was run: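 CHO-K1 cells expressing nuclear EA and GR-ED fragments of b-gal; compounds titrated up to 46 uM final, 2 h at 37 C. GR nuclear translocation read as complemented b-gal luminescence after 1 h RT detection.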

[6] = biological target: Mitogen-activated protein kinase 10 (Mus musculus) (UniProt Q61831); experiment: JNK3 AlphaScreen Assay (AID 530); conditions: JNK3 lysate, c-Jun phosphorylation; series mostly up to 57.1 µM;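 further: kinase came from lysate of stimulated human HepG2 cells; signal reports phosphorylation of biotinylated GST-cJun 1-79 at Ser73 with 10 µM ATP; on the % scale 0 is the no-effect control and ±100 the full control effect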
How it was run: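 qHTS format: compounds tested as titrations against IL-1beta/TNF-alpha-activated HepG2 lysate JNK3 with biotin-GST-cJun substrate and 10 uM ATP at room temperature. Loss of anti-phospho-cJun AlphaScreen signal indicates inhibition.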

[7] = biological target: 3',5'-cyclic-AMP phosphodiesterase 4B (Homo sapiens) (UniProt Q07343); experiment: qHTS Assay for Inhibitors of PDE-IV (AID 607; active means well fitted activation curve with a large enough effect in the main read-out, with a control signal flat, not every such curve was filed as active; further: % of control where 0% means no effect); conditions: HEK293 ACTOne CNG channel cells, membrane potential fluorescence; series mostly up to 22.9 µM
How it was run: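 HEK293 ACTOne cells with CNG channel (1000/well), endogenous PDE4; membrane potential dye, compounds up to 22.9 uM final. Fluorescence Ex 535/Em 590; RO 20-1724 (100 uM final) as reference.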

[8] = qHTS Assay for Lipid Storage Modulators (AID 1519; calls by dose curve); conditions: Drosophila S3 cells, BODIPY lipid droplet/cell ratio, laser cytometry, cells loaded with oleic acid; for activity change, negative = inhibition: at 57.5 µM (top of the series)
How it was run: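 Cells seeded at 5,000 per well were treated with compounds over a concentration series and loaded with oleic acid (400 uM, as added). Lipid droplet fluorescence (488 nm excitation, 500-530 nm channel) was read by laser-scanning cytometry and normalized to 20 uM Triacsin C.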

[9] = Primary qHTS for small molecule stabilizers of the endoplasmic reticulum resident proteome: Secreted ER Calcium Modulated Protein (SERCaMP) assay (AID 1508630; active means well fitted curve in the direction sought with a large enough effect; an effect the other way counts as inactive or inconclusive; further: on the % scale 0 is the no-effect control and ±100 the full control effect); conditions: SH-SY5Y GLuc-SERCaMP (Gaussia luciferase released on ER calcium loss) secretion, thapsigargin, luminescence; series mostly up to 38.4 µM
How it was run: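 GLuc-SERCaMP-expressing SH-SY5Y cells, pretreated 16 h with compound, are challenged with thapsigargin to empty ER calcium stores; after 4 h, coelenterazine is added directly to the medium and luminescence is imaged.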

[10] = biological target: Glucocorticoid receptor (Homo sapiens) (UniProt P04150); experiment: GR-GFP Redistribution (AID 450;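 active means compounds whose dose series gives a full or clear partial fitted curve of increased nuclear translocation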; further: potency means the concentration at half of the fitted maximal effect); conditions: U2OS GR-GFP nuclear translocation, laser cytometry, 2 h
[11] = biological target: Cytochrome P450 3A4 (Homo sapiens) (UniProt P08684); experiment: qHTS Assay for Activators of Cytochrome P450 3A4 (AID 885; active means well fitted curve in the direction sought with a large enough effect; an effect the other way counts as inactive or inconclusive; further: nearly all actives have a fitted effect of over 65% in size); conditions: recombinant CYP3A4, Luciferin-PPXE luminescence, 60 min; series mostly up to 57.1 µM
How it was run: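 Human CYP3A4 (20 nM) with Luciferin-PPXE at 25 uM (its KM) in 200 mM KPO4; 10 min compound preincubation, then NADPH regeneration and 60 min reaction at RT. Luciferin read by luminescence; normalized to 57 uM ketoconazole full inhibition.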

[12] = biological target: Cytochrome P450 2D6 (Homo sapiens) (UniProt P10635); experiment: qHTS Assay for Inhibitors and Substrates of Cytochrome P450 2D6 (AID 891; active means well fitted curve in the direction sought with a large enough effect; an effect the other way counts as inactive or inconclusive; further: potency means the concentration at half of the fitted maximal effect; nearly all actives have a fitted effect of over 60% in size); conditions: recombinant CYP2D6, luciferin-ME EGE luminescence; series mostly up to 57.1 µM
How it was run: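 Human CYP2D6 (5 nM) with 30 uM Luciferin-ME EGE (at Km) in 100 mM KPO4, compound preincubated 10 min, then NADPH regeneration system for 60 min at room temperature. Luciferin read by luminescence; normalized to 1.43 uM quinidine.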

[13] = Confirmation and Secondary Assay for Modulators of Hemoglobin Beta Chain Splicing at IVS2 654 locus (AID 910; active means well fitted curve in the direction sought with a large enough effect; an effect the other way counts as inactive or inconclusive;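 further: HeLa cells stably carrying EGFP split by mutant beta-globin IVS2-654 intron; % of control where 0% means no effect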); conditions: HeLa EGFP-654 splicing reporter, GFP fluorescence, 48 h; series mostly up to 38.3 µM
How it was run: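 HeLa cells stably expressing EGFP interrupted by β-globin IVS2-654 intron, seeded overnight in Opti-MEM/2% FCS, then treated 2 days at 37 °C. Restored splicing read as total peak GFP intensity per well by laser scanning cytometry (488 nm excitation, 500–520 nm emission); 500 nM antisense PNA as control.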

[14] = Confirmation and Secondary Assay for Modulators of Hemoglobin Beta Chain Splicing at IVS2 705 locus (AID 930; active means well fitted curve in the direction sought with a large enough effect; an effect the other way counts as inactive or inconclusive;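 further: HeLa cells stably expressing the EGFP-705 splicing reporter; GFP fluorescence per well restored by corrected splicing of the IVS2-705 intron in EGFP; % of control where 0% means no effect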); conditions: HeLa EGFP-705 splicing reporter, GFP fluorescence, 48 h; series mostly up to 38.3 µM
How it was run: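 HeLa IVS2-705 EGFP reporter cells, 500/well, compound 2 d at 37C; correct splicing yields fluorescent EGFP. Control: 500 nM antisense PNA. Read-out: total peak GFP intensity.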

[15] = biological target: Ubiquitin carboxyl-terminal hydrolase 1 (Homo sapiens) (UniProt O94782); experiment: Inhibitors of USP1/UAF1: Pilot qHTS (AID 504865; active means well fitted curve in the direction sought with a large enough effect; an effect the other way counts as inactive or inconclusive;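 further: rhodamine fluorescence freed from ubiquitin-rhodamine substrate followed over time; top concentration of the series differs between compounds; on the % scale 0 is the no-effect control and ±100 the full control effect; nearly all actives have a fitted effect of over 35% in size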); conditions: purified USP1/UAF1, Ub-rhodamine cleavage fluorescence; series mostly up to 54.9 µM
How it was run: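 Kinetic fluorescence assay: 1nM USP1/UAF1, 15 min compound preincubation, then 150nM Ub-Rho; 480/540 nm.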

[16] = measured here: cell count channel max response
[17] = measured here: lipid channel max response

Lysosomal acid glucosylceramidase (Homo sapiens), sequence (P04062 whole entry, looked up): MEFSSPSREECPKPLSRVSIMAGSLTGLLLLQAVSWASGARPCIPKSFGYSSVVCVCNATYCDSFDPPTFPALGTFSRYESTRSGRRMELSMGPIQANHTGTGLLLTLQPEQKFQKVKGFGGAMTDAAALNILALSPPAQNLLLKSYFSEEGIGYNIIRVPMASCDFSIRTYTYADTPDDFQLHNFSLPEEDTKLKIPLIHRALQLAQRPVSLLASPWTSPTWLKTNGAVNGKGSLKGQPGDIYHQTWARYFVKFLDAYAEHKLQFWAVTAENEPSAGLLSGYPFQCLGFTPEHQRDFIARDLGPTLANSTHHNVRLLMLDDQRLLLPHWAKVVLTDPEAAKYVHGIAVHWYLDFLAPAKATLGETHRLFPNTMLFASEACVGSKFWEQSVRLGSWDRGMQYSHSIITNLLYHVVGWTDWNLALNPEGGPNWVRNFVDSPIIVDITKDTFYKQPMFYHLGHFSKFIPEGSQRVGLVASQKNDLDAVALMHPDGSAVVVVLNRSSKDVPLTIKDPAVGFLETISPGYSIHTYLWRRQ
Glucocorticoid receptor (Homo sapiens), sequence (P04150 whole entry, looked up, the tested form may be a part): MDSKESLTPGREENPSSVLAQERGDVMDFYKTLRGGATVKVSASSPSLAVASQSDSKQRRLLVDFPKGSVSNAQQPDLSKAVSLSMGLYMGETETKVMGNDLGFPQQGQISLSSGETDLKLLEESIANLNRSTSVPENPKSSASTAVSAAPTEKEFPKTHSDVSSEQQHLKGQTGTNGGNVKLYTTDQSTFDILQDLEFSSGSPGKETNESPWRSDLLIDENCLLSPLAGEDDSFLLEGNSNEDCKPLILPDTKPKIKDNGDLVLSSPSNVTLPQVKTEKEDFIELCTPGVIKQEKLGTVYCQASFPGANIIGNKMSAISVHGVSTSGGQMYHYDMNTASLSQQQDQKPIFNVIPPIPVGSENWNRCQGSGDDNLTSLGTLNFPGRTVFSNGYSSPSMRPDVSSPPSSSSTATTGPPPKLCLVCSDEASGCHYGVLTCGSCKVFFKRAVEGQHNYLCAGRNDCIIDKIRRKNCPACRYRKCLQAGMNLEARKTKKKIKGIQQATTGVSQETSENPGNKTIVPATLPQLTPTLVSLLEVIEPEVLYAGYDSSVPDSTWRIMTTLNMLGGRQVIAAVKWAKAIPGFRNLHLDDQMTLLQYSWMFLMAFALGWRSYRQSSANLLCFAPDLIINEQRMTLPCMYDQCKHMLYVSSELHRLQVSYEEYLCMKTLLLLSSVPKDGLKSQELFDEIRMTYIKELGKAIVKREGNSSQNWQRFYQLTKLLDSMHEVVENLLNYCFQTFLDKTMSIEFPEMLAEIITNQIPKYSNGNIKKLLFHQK
3',5'-cyclic-AMP phosphodiesterase 4B (Homo sapiens), sequence (Q07343 whole entry, looked up): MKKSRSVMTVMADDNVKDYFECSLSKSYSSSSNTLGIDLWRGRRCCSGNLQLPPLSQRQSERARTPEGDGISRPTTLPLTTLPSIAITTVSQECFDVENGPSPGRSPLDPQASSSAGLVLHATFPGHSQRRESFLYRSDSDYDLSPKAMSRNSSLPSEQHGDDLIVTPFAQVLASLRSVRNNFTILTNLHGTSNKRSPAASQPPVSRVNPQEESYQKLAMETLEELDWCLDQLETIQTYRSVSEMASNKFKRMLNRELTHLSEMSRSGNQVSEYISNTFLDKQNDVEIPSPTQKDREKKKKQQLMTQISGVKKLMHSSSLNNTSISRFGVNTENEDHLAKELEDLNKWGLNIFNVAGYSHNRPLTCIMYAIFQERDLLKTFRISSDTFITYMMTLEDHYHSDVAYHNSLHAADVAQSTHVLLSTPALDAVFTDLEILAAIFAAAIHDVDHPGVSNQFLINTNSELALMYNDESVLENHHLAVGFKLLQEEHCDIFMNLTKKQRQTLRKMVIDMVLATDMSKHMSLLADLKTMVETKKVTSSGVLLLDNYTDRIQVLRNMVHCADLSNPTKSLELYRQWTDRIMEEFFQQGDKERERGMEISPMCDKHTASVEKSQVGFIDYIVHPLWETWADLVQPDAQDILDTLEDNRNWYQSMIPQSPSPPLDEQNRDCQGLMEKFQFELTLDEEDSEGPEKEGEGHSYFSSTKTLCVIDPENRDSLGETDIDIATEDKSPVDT
Ubiquitin carboxyl-terminal hydrolase 1 (Homo sapiens), sequence (O94782 whole entry, looked up): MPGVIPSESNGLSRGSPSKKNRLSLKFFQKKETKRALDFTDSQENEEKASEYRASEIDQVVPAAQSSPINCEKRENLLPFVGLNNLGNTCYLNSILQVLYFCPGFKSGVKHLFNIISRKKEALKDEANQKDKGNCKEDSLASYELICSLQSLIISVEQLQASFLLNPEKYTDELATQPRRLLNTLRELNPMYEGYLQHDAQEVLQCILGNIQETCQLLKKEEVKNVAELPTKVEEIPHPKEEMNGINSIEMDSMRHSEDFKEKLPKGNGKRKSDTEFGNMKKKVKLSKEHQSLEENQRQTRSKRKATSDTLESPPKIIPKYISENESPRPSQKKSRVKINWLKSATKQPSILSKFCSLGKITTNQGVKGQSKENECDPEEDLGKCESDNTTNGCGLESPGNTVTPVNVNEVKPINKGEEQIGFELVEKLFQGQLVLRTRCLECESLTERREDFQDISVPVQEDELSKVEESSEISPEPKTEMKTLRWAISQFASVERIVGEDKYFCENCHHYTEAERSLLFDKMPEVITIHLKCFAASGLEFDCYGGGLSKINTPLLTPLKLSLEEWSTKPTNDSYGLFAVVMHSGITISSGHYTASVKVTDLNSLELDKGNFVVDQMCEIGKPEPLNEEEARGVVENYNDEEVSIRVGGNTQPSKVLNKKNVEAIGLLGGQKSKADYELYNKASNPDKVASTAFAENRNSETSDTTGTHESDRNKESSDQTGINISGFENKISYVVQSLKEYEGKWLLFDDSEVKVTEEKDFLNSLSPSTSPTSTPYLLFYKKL
Cytochrome P450 3A4 (Homo sapiens), sequence (P08684 whole entry, looked up): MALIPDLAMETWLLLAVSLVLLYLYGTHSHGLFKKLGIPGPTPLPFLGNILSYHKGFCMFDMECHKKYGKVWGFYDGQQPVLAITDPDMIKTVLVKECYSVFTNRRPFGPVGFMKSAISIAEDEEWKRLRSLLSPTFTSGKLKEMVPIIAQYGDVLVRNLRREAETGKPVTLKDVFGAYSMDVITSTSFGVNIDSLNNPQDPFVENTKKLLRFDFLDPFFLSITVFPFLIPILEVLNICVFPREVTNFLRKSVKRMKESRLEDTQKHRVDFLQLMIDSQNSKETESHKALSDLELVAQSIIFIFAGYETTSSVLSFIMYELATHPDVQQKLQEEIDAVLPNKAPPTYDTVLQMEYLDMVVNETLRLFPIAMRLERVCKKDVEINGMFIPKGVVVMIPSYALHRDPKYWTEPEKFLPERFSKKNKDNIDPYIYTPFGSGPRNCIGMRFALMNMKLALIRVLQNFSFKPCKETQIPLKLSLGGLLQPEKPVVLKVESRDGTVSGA
Cytochrome P450 2D6 (Homo sapiens), sequence (P10635 whole entry, looked up): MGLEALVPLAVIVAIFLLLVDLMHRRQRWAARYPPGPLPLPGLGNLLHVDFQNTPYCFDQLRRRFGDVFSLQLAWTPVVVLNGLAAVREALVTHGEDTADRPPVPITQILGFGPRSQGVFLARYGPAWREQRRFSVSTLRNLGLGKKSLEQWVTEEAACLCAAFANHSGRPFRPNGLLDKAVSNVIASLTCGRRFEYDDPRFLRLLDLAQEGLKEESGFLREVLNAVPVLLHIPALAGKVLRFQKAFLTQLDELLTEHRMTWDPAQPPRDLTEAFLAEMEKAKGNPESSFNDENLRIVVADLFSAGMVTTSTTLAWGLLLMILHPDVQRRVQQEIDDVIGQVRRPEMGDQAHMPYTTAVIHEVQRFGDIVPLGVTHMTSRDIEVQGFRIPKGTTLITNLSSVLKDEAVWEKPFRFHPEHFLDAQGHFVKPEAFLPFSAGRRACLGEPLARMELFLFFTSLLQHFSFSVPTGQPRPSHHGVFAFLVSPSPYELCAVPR

## CC(C)NC(=O)N1CC[C@@]2(CCCN(C(=O)c3ccncc3)C2)C1
[1]
  Potency: > 11.4 µM (inactive)
[2]
  activity change, negative = inhibition: -20.1% (inactive)
[3]
  activity change, negative = inhibition: 16.9% (inactive)
[4]
  activity, negative = inhibition: -4.77% (inactive)
[5]
  Potency: > 46 µM (inactive)
[6]
  Potency: inactive
[7]
  Potency: inactive
[8]
  activity change, negative = inhibition: 0.271% (inactive)
[8]; [16]
  max response: -1.86%
[8]; [17]
  max response: 0.996%
[9]
  outcome: inactive

## O=c1c(-c2cc(F)cc(F)c2)nc2cncnc2n1Cc1ccc(F)cc1
[1]
  Potency: > 11.4 µM (inactive)
[2]
  activity change, negative = inhibition: -2.14% (inactive)
[3]
  activity change, negative = inhibition: -15.1% (inactive)
[4]
  activity, negative = inhibition: -0.133% (inactive)
[10]
  Potency: > 9.22 µM (inactive)
[5]
  Potency: > 46 µM (inactive)
[6]
  Potency: inactive
[7]
  Potency: inactive
[11]
  Potency: inactive
[8]
  activity change, negative = inhibition: -8.57% (inactive)
[8]; [16]
  max response: -5.87%
[8]; [17]
  max response: -11%
[9]
  outcome: inactive

## CN(C)Cc1ccccc1-c1cc(N(C)C)ncn1
[1]
  Potency: > 11.4 µM (inactive)
[2]
  activity change, negative = inhibition: -1.87% (inactive)
[3]
  activity change, negative = inhibition: -11.7% (inactive)
[4]
  activity, negative = inhibition: 7.42% (inactive)
[10]
  Potency: > 46 µM (inactive)
[5]
  Potency: > 46 µM (inactive)
[6]
  Potency: inactive
[7]
  Potency: inactive
[12]
  Potency: 1.26 µM (active)
[13]
  Potency: inactive
[14]
  outcome: inactive
[8]
  activity change, negative = inhibition: 5.84% (inactive)
[8]; [16]
  max response: 8.47%
[8]; [17]
  max response: 12%
[15]
  Potency: inactive
[9]
  outcome: inactive

## CS(=O)(=O)N1CCC[C@@]2(CCN(Cc3ccc(C#N)cc3)C2)C1
[1]
  Potency: > 11.4 µM (inactive)
[2]
  activity change, negative = inhibition: 10.7% (inactive)
[3]
  activity change, negative = inhibition: -5.85% (inactive)
[4]
  activity, negative = inhibition: -6.21% (inactive)
[5]
  Potency: > 46 µM (inactive)
[6]
  Potency: inactive
[7]
  Potency: inactive
[8]
  activity change, negative = inhibition: 1.64% (inactive)
[8]; [16]
  max response: -0.832%
[8]; [17]
  max response: -0.755%
[9]
  outcome: inactive

## CN(C)C(=O)c1ccc(-c2ccc3ncnc(NC4CCNCC4)c3c2)cc1
[1]
  Potency: > 11.4 µM (inactive)
[2]
  activity change, negative = inhibition: -6.93% (inactive)
[3]
  activity change, negative = inhibition: 7.8% (inactive)
[4]
  activity, negative = inhibition: 14.8% (inactive)
[10]
  Potency: > 46 µM (inactive)
[5]
  Potency: > 46 µM (inactive)
[6]
  Potency: inactive
[7]
  Potency: inactive
[13]
  Potency: inactive
[14]
  outcome: inactive
[8]
  activity change, negative = inhibition: 6.36% (inactive)
[8]; [16]
  max response: 9.43%
[8]; [17]
  max response: 16.5%
[15]
  Potency: inactive
[9]
  outcome: inactive

## Cn1cccc1C(=O)N1CCC[C@@]2(CCN(C(=O)Nc3cccc(F)c3)C2)C1
[1]
  Potency: > 11.4 µM (inactive)
[2]
  activity change, negative = inhibition: -5.32% (inactive)
[3]
  activity change, negative = inhibition: 4.03% (inactive)
[4]
  activity, negative = inhibition: 5.29% (inactive)
[5]
  Potency: > 46 µM (inactive)
[6]
  Potency: inactive
[7]
  Potency: inactive
[8]
  activity change, negative = inhibition: 4.9% (inactive)
[8]; [16]
  max response: 9.75%
[8]; [17]
  max response: 17.3%
[9]
  outcome: inactive
